Experimental data reported in PubChem BioAssay AID887 (National Center for Advancing Translational Sciences (NCATS), 2007).
Values joined by “and” are separate entries in the source; they are usually repeats but may differ in a detail not shown here. Equal entries are not always repeated. The campaign covered roughly 74,000 compounds. About 1,100 (1.5%) were called active. Roughly 5% stayed inconclusive and do not appear here. Calls come from the whole dose curve; as a rule, active = well fitted inhibition curve with a large enough effect; inconclusive = small, poorly fitted or top-dose-only effect; inactive = no such curve, though single readings can be large or run the other way. This excerpt belongs to a sample that is enriched for actives. Non-standard residues stand in square brackets, D forms with d. Residues, ends and D or L forms follow the SMILES beside them. Groups on a side chain read outwards from the residue. *: point of attachment. X2 = CCC(C)C(N)C1=NC(C(=O)*)CS1; Orn = NCCC[CH](N)C(=O)O

Target: Polyunsaturated fatty acid lipoxygenase ALOX15 (Homo sapiens) (UniProt P16050)
Experiment: qHTS Assay for Inhibitors of 15-hLO (15-human lipoxygenase); note: nearly all actives have a fitted effect of over 55% in size
Conditions: purified 15hLO-1, xylenol orange hydroperoxide absorbance; series mostly up to 57.1 µM; activity change, negative = inhibition: at the top concentration
In short: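 Purified human 15hLO-1 (40 nM) in 25 mM Hepes pH 7.5, 0.01% Triton X-100, preincubated 15 min RT with compound, then 50 uM arachidonic acid for 6 min. Hydroperoxide read by ferrous/xylenol orange, 30 min; 573/405 nm absorbance ratio gave progress.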
% is set by controls: 0 for no effect and ±100 for the full control effect; potency is the fitted concentration of half-maximal effect.

Sequence of Polyunsaturated fatty acid lipoxygenase ALOX15 (Homo sapiens) (P16050 whole entry, looked up): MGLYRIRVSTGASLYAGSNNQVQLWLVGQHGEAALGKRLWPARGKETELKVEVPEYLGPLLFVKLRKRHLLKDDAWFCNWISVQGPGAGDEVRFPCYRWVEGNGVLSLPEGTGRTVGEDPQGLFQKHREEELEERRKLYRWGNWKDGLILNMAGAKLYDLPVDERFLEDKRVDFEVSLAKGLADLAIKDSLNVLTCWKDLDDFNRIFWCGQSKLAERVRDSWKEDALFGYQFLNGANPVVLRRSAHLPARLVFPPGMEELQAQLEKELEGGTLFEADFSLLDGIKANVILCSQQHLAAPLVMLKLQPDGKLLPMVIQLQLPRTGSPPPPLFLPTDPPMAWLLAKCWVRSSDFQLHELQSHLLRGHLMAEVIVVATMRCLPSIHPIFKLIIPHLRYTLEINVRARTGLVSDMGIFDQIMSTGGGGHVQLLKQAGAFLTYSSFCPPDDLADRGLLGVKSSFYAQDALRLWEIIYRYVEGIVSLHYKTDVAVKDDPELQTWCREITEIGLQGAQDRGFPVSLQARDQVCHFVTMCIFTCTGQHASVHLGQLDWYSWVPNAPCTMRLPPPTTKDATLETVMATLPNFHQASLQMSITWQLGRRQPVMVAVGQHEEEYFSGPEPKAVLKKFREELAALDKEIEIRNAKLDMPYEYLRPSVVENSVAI

Row | Structure (SMILES) | Potency | activity change, negative = inhibition
1 | Cc1cccc(-n2c(N)c(C(=O)N3CCN(C)CC3)sc2=S)c1 |  | -25.1% (inactive)
2 | Cc1cccn2c(=O)c3cc(C(=O)NCc4ccccn4)n(C)c3nc12 |  | 15.7% (inactive)
3 | COCC(=O)N1CCC2(CCCN(c3ccccc3)C2)CC1 |  | -7.85% (inactive)
4 | C[C@@H]1/C=C\CC(=O)OC[C@H]2O[C@@H](C=C[C@@H]2O)[C@H](C)/C=C\CC(=O)OC[C@H]2O[C@H]1C=C[C@@H]2O |  | 5.92% [at 11.4 µM] (inactive)
5 | Cc1cc(C(=O)O)ccc1[N+](=O)[O-] |  | -12.9% (inactive)
6 | CCOC(=O)[C@]1(C(/C=C/c2ccco2)NC(=O)OC)CCCC1=O (stereo partly specified) |  | 5.21% [at 11.4 µM] (inactive)
7 | Cc1ccc(S(=O)(=O)C(C#N)c2nc3ccccc3nc2N2CCCC2)cc1C (stereo unspecified) | 12.6 µM (active) | 
8 | CCCSC1=C(C#N)C(c2ccccc2C)C(C(=O)OC)C(=O)N1 (stereo unspecified) | 12.6 µM (active) | 
9 | COCCCNC(=O)CSc1nc2ccc(N3CCOCC3)cc2c(=O)n1CCc1ccccc1 |  | -12% (inactive)
10 | Cc1cccc2c3c(ccc12)C1=C(C(=O)C3=O)C(C)CO1 (stereo unspecified) |  | -24.2% (inactive)
11 | CC1(C)OC2CO[C@]3(COS(N)(=O)=O)OC(C)(C)OC3C2O1 (stereo partly specified) |  | 0.158% (inactive)
12 | C=C[C@](C)(O)CCC1C(=C)CCC2[C@@](C)(CO)CCC[C@@]12C (stereo partly specified) |  | -22.8% (inactive)
13 | CCN(CC)c1ccc2oc(=O)c(C)nc2c1 | 25.1 µM (active) | 
14 | O=C1C[C@@H](O)[C@@H](O)[C@H]2[C@@H]3C(=O)N(Cc4ccc5c(c4)OCO5)C(=O)[C@@H]3CC[C@H]12 |  | 6.76% [at 11.4 µM] (inactive) and -0.286% [at 11.4 µM] (inactive)
15 | CC1(C)OC2CC(=O)OC[C@@]23C1CC(=O)[C@]1(C)C3CC[C@@]2(C)C(c3ccoc3)OC(=O)C3O[C@@]321 (stereo partly specified) |  | 2.09% (inactive)
16 | CC(=O)OCC(=O)[C@@]1(O)CCC2C3CCC4=CC(=O)CC[C@@]4(C)[C@]3(F)C(O)C[C@]21C (stereo partly specified) |  | -0.0872% (inactive)
17 | CCCc1[nH]nc2c1C(c1ccc(Br)s1)C(C#N)=C(N)O2 (stereo unspecified) | 15.8 µM (active) | 
18 | CCCc1[nH]nc2c1C(c1ccc(OC(=O)c3ccco3)cc1)C(C#N)=C(N)O2 (stereo unspecified) |  | 2.65% (inactive)
19 | COc1cccc([C@H]2Oc3ccc(OC)cc3/C(=N\OCC[C@@H]3C=C[C@H](OC(C)=O)[C@H](COC(C)=O)O3)[C@@H]2O)c1 |  | 7.41% [at 11.4 µM] (inactive)
20 | Nc1cc(=O)nc(SCc2ccccc2)n1Cc1ccco1 |  | 0.59% (inactive)
21 | COc1ccc(OC)c(Nc2nc(-c3ccc(O)c(O)c3)cs2)c1 | 0.126 µM (active) | 
22 | CN1CCc2nc(-c3ccccc3)c(-c3ccccc3)cc2C1 |  | 3.18% [at 11.4 µM] (inactive)

Row | Structure (SMILES) | Potency | activity change, negative = inhibition
23 | COC(=O)NC(c1ccccc1)[C@]1(C(C)=O)CCCC1=O (stereo partly specified) |  | 9.57% [at 11.4 µM] (inactive)
24 | c1ccc(CSc2nnc(-c3ccco3)c(-c3ccco3)n2)cc1 | 6.31 µM (active) | 
25 | Cc1cnc(CNc2cc(-c3c(C)noc3C)ncn2)cn1 |  | 11% (inactive)
26 | COC1[C@H](OC(N)=O)C(O)[C@H](Oc2ccc3c(O)c(NC(=O)c4ccc(O)c(CC=C(C)C)c4)c(=O)oc3c2C)OC1(C)C (stereo partly specified) |  | -28.3% (inactive)
27 | Cc1ccc2nc(CC(=O)c3ccc4ccccc4c3)c(=O)[nH]c2c1 |  | -4.04% [at 11.4 µM] (inactive)
28 | CC(=O)OCC1OC(C#Cc2ccccc2Cl)C=CC1OC(C)=O (stereo unspecified) |  | -0.11% [at 11.4 µM] (inactive)
29 | CC(C)(O)CCC(O)[C@@](C)(O)C1CC[C@]2(O)C3=CC(=O)C4CC(O)C(O)C[C@]4(C)C3CC[C@]12C (stereo partly specified) |  | inactive
30 | C=CCn1c(CSc2nc3ccccc3s2)nnc1SCC(=O)NCc1ccco1 |  | -9.16% (inactive)
31 | O=C(OCc1cc2ccccc2[nH]c1=O)c1cccnc1 |  | -1.72% (inactive)
32 | Cn1c(COc2ccc(Cl)cc2)nc2ccccc2c1=O | 25.1 µM (active) | 
33 | Cc1ccc(C)c(NC(=O)CSc2nnc(Cc3cccn3C)n2-c2ccc(F)cc2)c1 |  | -17.4% (inactive)
34 | COc1ccc(C(=O)n2nc(-c3ccc(Cl)cc3)nc2N)cc1OC |  | 9.61% (inactive)
35 | CC(C)(C)c1ccc(OC2C=CC(C#Cc3ccccc3)OC2CO)cc1 (stereo unspecified) |  | -12.4% [at 11.4 µM] (inactive)
36 | COc1ccc(-c2n[nH]c(C)c2-c2ccc(OC)c(OC)c2)c(O)c1 |  | -23.3% (inactive)
37 | CC(C)CCNc1nc(N2CCCC2)c2c(c1C#N)CCN(C)C2 |  | -17.6% (inactive)
38 | Cc1cccc(C)c1NC(=O)CCCSc1nnc(-c2ccco2)n1-c1ccccc1 |  | 9.58% (inactive)
39 | COc1ccc(/C=C/C(=O)c2ccc(OC)cc2O)cc1 |  | -1.36% [at 11.4 µM] (inactive)
40 | COC(=O)[C@@H]1CC[C@H](C)[C@@H](c2ccc(C)cc2)N1C(=O)c1ccc(/C=N\O[C@@H](C)c2cn([C@H](CO)Cc3ccccc3)nn2)cc1 |  | -7.8% [at 11.4 µM] (inactive) and 0.419% [at 11.4 µM] (inactive)
41 | CO[C@@H]1COC(=O)[C@H](Cc2ccccc2)NC(=O)C/C=C\[C@@H](C)[C@H](OC)COC(=O)[C@@H](C)NC(=O)C/C=C\[C@H]1C |  | 2.31% [at 11.4 µM] (inactive) and 5.99% [at 11.4 µM] (inactive)
42 | COc1ccc(COC(=O)N/N=C2/C[C@@H](O)[C@@H](O)[C@@H]3[C@@H]4C(=O)N([C@@H](C)c5ccccc5)C(=O)[C@H]4CC[C@@H]23)cc1 |  | 7.99% [at 11.4 µM] (inactive)
43 | CCCCC(=O)Nc1ccc2c(c1)OCCO2 |  | 3.14% (inactive)
44 | CC(=O)N1CCN(c2ccc(NCc3ccc(C(C)C)cc3)cc2)CC1 | 12.6 µM (active) | 

Row | Structure (SMILES) | Potency | activity change, negative = inhibition
45 | O=C(O)[C@@H](O)Cc1ccccn1 |  | 2.76% [at 11.4 µM] (inactive)
46 | CC1CCc2c(sc3c2C2=NS(=O)(=O)CCN2C=N3)C1 (stereo unspecified) |  | -0.657% (inactive)
47 | C=C(C)C1CC=C(CO)CC1 (stereo unspecified) | 12.6 µM (active) | 
48 | CSc1sc(C)cc1C1C(C#N)=C(N)N(c2cccnc2)C2=C1C(=O)CCC2 (stereo unspecified) | 15.8 µM (active) | 
49 | C=CCOC(=O)C(C(C)=O)C(NC(=O)OC)c1ccccc1 (stereo unspecified) |  | 13.9% [at 11.4 µM] (inactive)
50 | CCC(=O)Nc1sc(C(=O)N2CCCCC2)c(C)c1C#N |  | -0.853% (inactive)
51 | COc1ccc(CCC(=O)c2c(O)cc(OC3OC(CO)C(O)C(O)C3O[C@@H]3OC(C)C(O)C(O)C3O)cc2O)cc1O (stereo partly specified) |  | -1.92% (inactive)
52 | CC(C)[C@H]1CC[C@@H](C)C[C@H]1O |  | 14.8% [at 25.6 µM] (inactive)
53 | Cc1cccc(Br)c1 |  | 1.29% (inactive)
54 | N#CC1=C(N)Oc2c(sc3ccccc23)C1c1ccco1 (stereo unspecified) | 3.98 µM (active) | 
55 | COC(=O)CSC1=C(C#N)C(c2ccccc2OC)C(C(=O)OC)C(=O)N1 (stereo unspecified) |  | -4.29% [at 11.4 µM] (inactive)
56 | CCC(C)C(N)C1=NC(C(=O)NC(CC(C)C)C(=O)NC(CCC(=O)O)C(=O)NC(C(=O)NCCCCC2NC(=O)C(CC(N)=O)NC(=O)C(CC(=O)O)NC(=O)C(Cc3cnc[nH]3)NC(=O)C(Cc3ccccc3)NC(=O)C(C(C)CC)NC(=O)C(CCCN)NC2=O)C(C)CC)CS1 (stereo not drawn) (cyclo(DNK([Ile-Glu-Leu-X2])[Orn]IFH); configuration not given here) |  | -2.63% (inactive)
57 | CC(C)=CC1C(C(=O)O)C1(C)C (stereo unspecified) |  | -4.04% (inactive)
58 | CCCc1nc2c(C)cc(-c3nc4ccccc4n3C)cc2n1Cc1ccc(-c2ccccc2C(=O)O)cc1 |  | 3% (inactive)
59 | COC(=O)C(C(=O)OC)[C@@H]1CCCC(=O)C1 |  | 14.4% [at 11.4 µM] (inactive)
60 | Cc1cc(C)cc(N(C(C)C(=O)Nc2c(C)n(C)n(-c3ccccc3)c2=O)S(C)(=O)=O)c1 (stereo unspecified) |  | 4.53% (inactive)
61 | CC(C)N(CCNC(=O)c1ccc(-n2c(=O)c(=O)[nH]c3ccccc32)cc1)C(C)C |  | -1.6% (inactive)
62 | CCOC(=O)c1cccc(NC(=O)CCn2nnc3ccccc32)c1 |  | -10.8% (inactive)
63 | CCOC(=O)NCc1ccc2c(c1)OCO2 |  | 14.8% (inactive)
64 | Cc1ccc2c(c1)C(O)(CC(=O)c1cccnc1)C(=O)N2 (stereo unspecified) |  | 0.486% (inactive)
65 | C[C@@H](c1ccccc1)N1C(=O)[C@H]2[C@H]3[C@H](O)[C@H](O)C/C(=N/OC[C@@H](O)COCc4ccco4)[C@@H]3CC[C@@H]2C1=O |  | 0.315% [at 11.4 µM] (inactive)
66 | CC(C)=CCC/C(C)=C/CC/C(C)=C/CC/C(C)=C/CO |  | -5.43% (inactive)
